Assay results as given in the supplement of paper PMC13172266.

tested on: U2932 parental; experiment: cell proliferation relative to vehicle (% of vehicle); higher = less growth inhibition; conditions: 500 nM; 72 h
In short: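 A library of 348 targeted inhibitors was screened against the ABC-DLBCL cell line U2932, using parental cells and two clones made resistant to an ETS-targeting agent through repeated exposure over almost a year. The cells were cultured at 37°C and 5% CO2 in medium containing 10% FBS and treated at 500 nM or 50 nM for 72 h, after which MTT was added for 4 h, stopped with 25% SDS, and absorbance was read on a Cytation 3. Proliferation is given as the percentage of proliferating cells relative to the vehicle, DMSO.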

Question: With `O=C(O)C1(C(=O)O)CCC1.[NH2-].[NH2-].[Pt+2]` [Carboplatin] as the compound, how does the cell proliferation read?
Answer: Its cell proliferation is 95.3.

Question: How did the cell proliferation turn out when `C[C@]1(O)C[C@@H](c2nc(-c3ccc4ccc(-c5ccccc5)nc4c3)c3c(N)nccn32)C1` [OSI-906 (Linsitinib)] was run?
Answer: The cell proliferation was 99.7.

Question: `O=C(O)c1ccc(-c2c[nH]c3ncc(-c4ccccc4)cc23)cc1C1CCCC1` was tested. Which cell proliferation did it give?
Answer: Its cell proliferation is 107.

Question: For `CN(C)CC[C@H](CSc1ccccc1)Nc1ccc(S(=O)(=O)NC(=O)c2ccc(N3CCN(Cc4ccccc4-c4ccc(Cl)cc4)CC3)cc2)cc1[N+](=O)[O-]`, which cell proliferation is on record?
Answer: The cell proliferation was 61.2.

Question: How did the cell proliferation turn out when `O=C(O)c1ccc(Nc2ncc3c(n2)-c2ccc(Cl)cc2C(c2c(F)cccc2F)=NC3)cc1` was run?
Answer: The cell proliferation was 65.5.

Question: For `CNC(=O)c1cccc(-c2ccc3c(N4CCOC[C@@H]4C)nc(N4CCOC[C@@H]4C)nc3n2)c1`, which cell proliferation is on record?
Answer: Its cell proliferation is 46.4.

Question: `C[C@]12CCC(=O)C=C1CC[C@@H]1[C@@H]2[C@@H](O)C[C@@]2(C)[C@H]1CC[C@]2(O)C(=O)CO` [Hydrocortisone] was tested. Which cell proliferation did it give?
Answer: The cell proliferation was 87.3.

Question: How did the cell proliferation turn out when `Cc1cnc(-c2cnc(NCCNc3ccc(C#N)cn3)nc2-c2ccc(Cl)cc2Cl)[nH]1` was run?
Answer: Its cell proliferation is 95.

Question: Which cell proliferation does the source give for `CCOC(=O)C1=C(N)Oc2ccc(Br)cc2C1C(C#N)C(=O)OCC` (stereo not drawn) here?
Answer: The cell proliferation was 97.6.

Question: For `CN(NC(=O)CC(=O)NN(C)C(=S)c1ccccc1)C(=S)c1ccccc1` [Elesclomol (STA-4783)], which cell proliferation is on record?
Answer: The cell proliferation was -1.37.

Question: Which cell proliferation does the source give for `CCc1ccc(/C=C2/SC(=S)NC2=O)cc1` here?
Answer: Its cell proliferation is 104.

Question: For `O=c1[nH]cc(F)c(=O)[nH]1` [Fluorouracil (5-Fluoracil, 5-FU)], which cell proliferation is on record?
Answer: Its cell proliferation is 96.2.

Question: For `C[C@@H](N)[C@H]1CC[C@H](C(=O)Nc2ccncc2)CC1`, which cell proliferation is on record?
Answer: Its cell proliferation is 97.7.
